KB-V1 MDR tox: qHTS assay for MDR1-selective chemotherapeutics: Primary screen using the drug-selected MDR subline cells KB-V1 | Potency, µM (highest dose often 46.1 µM), hits mostly cytotoxic | AID 1347076, 2019 | KB-V1 MDR cells viability, CellTiter-Glo, 72 h | actives 3.4% (n = 400,000); note: % is set by controls: 0 for no effect and ±100 for the full control effect; nearly all actives have a fitted effect of over 60% in size
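KB-V1, DMEM (no phenol red) + 10% FBS; cpd pin-transferred, titration series; 72 h, 37 degrees C; CellTiter-Glo, luminescence. Data normalized, curve-fit.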
S2 tox: Viability Counterscreen for Primary qHTS for Inhibitors of ATXN expression; AID 651635, 2014; Potency, µM (series often up to 56.7 µM), actives largely listed as cytotoxic; actives 0.49% (n = 400,000); S2 cells (HEK-293 line with an ATXN2-luciferase reporter) viability, CellTiter-Fluor protease fluorescence, 24 h; note: nearly all actives have a fitted effect of over 40% in size
KB-3-1 tox: qHTS assay for MDR1-selective chemotherapeutics: Primary screen using the parental adenocarcinoma cell KB-3-1. KB-3-1 viability, CellTiter-Glo ATP luminescence, 72 h. Potency, µM (top dose mostly 46.1 µM), hits mostly cytotoxic. actives 1.4% (n = 400,000). AID 1347075, 2019; note: % is set by controls: 0 for no effect and ±100 for the full control effect; nearly all actives have a fitted effect of over 60% in size
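Here the drug-naive KB-3-1 line serves as comparator for MDR sub-line selectivity; cells received compound titrations, 72 h at 37 °C, then CellTiter-Glo readout.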
TGFb inhibitor: qHTS for Inhibitors of TGF-b; HepG2 CAGA-GFP TGF-b/SMAD3 reporter, GFP fluorescence, 18 h; TGF-beta stimulated, 500 pg/mL final; Potency, µM (series often up to 46.1 µM), for inactives: top-dose activity, negative = inhibition, actives largely listed as inhibitors; actives 1.2% (n = 410,000); AID 588855, 2011; note: % is set by controls: 0 for no effect and ±100 for the full control effect; nearly all actives have a fitted effect of over 65% in size
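Inhibition of TGF-beta-driven CAGA-GFP reporter expression in HEPG2 cells is measured by cellular GFP fluorescence after 18 h stimulation with 500 pg/mL recombinant TGF-beta in 1% FBS medium at 37 degrees C.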
HepG2 tox: qHTS for Inhibitors of TGF-b: Cytotox Counterscreen. Potency, µM (doses to about 46.1 µM), for the others: at the highest dose activity change, negative = cytotoxicity, actives largely listed as cytotoxic. AID 588856, 2011. HepG2 CAGA-GFP viability, ATP luminescence, 18 h. actives 0.76% (n = 410,000)
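HepG2 CAGA-GFP cells (1000/well, DMEM with 1% FBS) received compound, then TGF-beta at 500 pg/mL final, and were incubated 18 hours at 37 degrees C. Viability was read by CellTiter-Glo luminescence. Media-only wells were set as complete cell-killing and DMSO as no toxicity.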
ATXN2 expr inh: Primary qHTS for Inhibitors of ATXN expression. HEK-293 ATXN2-luciferase reporter, luminescence, 24 h. Potency, µM (highest dose often 57 µM), without a hit: top-dose activity change, negative = inhibition, usual class: inhibitors. actives 0.72% (n = 360,000); note: % is set by controls: 0 for no effect and ±100 for the full control effect; nearly all actives have a fitted effect of over 55% in size
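qHTS (up to 57 uM final) was run with 24 h compound exposure of reporter cells at 37 °C. Each well was multiplexed: SteadyGlo luminescence measured ATXN2-luciferase expression after a fluorogenic Gly-Phe-AFC viability readout (25 uM final).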
* marks the source's active call; other numbers are inactive results. Most compounds without a hit are left out; they make up all but 5.9% or so of the library. Calls come from the whole dose curve; as a rule, active = well fitted curve in the direction sought with a large enough effect; inconclusive = small, poorly fitted or top-dose-only effect, or another doubt; inactive = no such curve, though single readings can be large; an effect the other way counts as inactive or inconclusive. Potency is the fitted concentration of half-maximal effect.

How did COc1cccc(CN2CCC3(CCC(CNC(=O)c4ccccc4)O3)CC2)c1 (stereo not given) do in these assays?
S2 tox: inactive

What do the screens show for `COc1ccc2[nH]c3c(c2c1)CCN1C(=O)C(CC(=O)NCC24CC5CC(CC(C5)C2)C4)C[C@H](C(=O)N(C(C)C)C(C)C)[C@@]31C` (stereo not given in full)?
KB-V1 MDR tox: inconclusive; S2 tox: inactive; KB-3-1 tox: inconclusive; TGFb inhibitor: 11µM*; HepG2 tox: -51%; ATXN2 expr inh: -35%

Results for Cc1ccc(Cl)cc1N1CCN(C(=O)CN2C(=O)COc3ccc(S(=O)(=O)N4CCCCCC4)cc32)CC1 ?
KB-V1 MDR tox: 26µM*; S2 tox: inactive; KB-3-1 tox: inconclusive; TGFb inhibitor: 2%; HepG2 tox: -9%; ATXN2 expr inh: -7%

What do the screens show for `CC(C)n1c(N2CCN(C(=O)Nc3ccccc3)CC2)nc2ccccc21`?
KB-V1 MDR tox: inactive; S2 tox: inactive; KB-3-1 tox: inactive; TGFb inhibitor: -17%; HepG2 tox: -9%; ATXN2 expr inh: -23%

How did CCOc1cc(S(=O)(=O)NCc2ccccc2)c(OCC)cc1-n1cnnn1 do in these assays?
KB-V1 MDR tox: inactive; S2 tox: inactive; KB-3-1 tox: inactive; TGFb inhibitor: 15%; HepG2 tox: -14%; ATXN2 expr inh: 1%

Results for COc1ccc2[nH]cc(CCN=C(NC(=O)c3ccccc3C)Nc3nc(C)cc(C)n3)c2c1 ?
KB-V1 MDR tox: inconclusive; S2 tox: inactive; KB-3-1 tox: inconclusive; TGFb inhibitor: 0%; HepG2 tox: -3%; ATXN2 expr inh: 8%

What do the screens show for `CC(C)CC(=NNC(=O)c1ccncc1)c1cc(Cl)ccc1O`?
KB-V1 MDR tox: inconclusive; S2 tox: inconclusive; KB-3-1 tox: inconclusive; TGFb inhibitor: -1%; HepG2 tox: 7.1µM*; ATXN2 expr inh: 2.8µM*

How did O=C(CO)[C@@H](O)[C@H](O)[C@H](O)CO do in these assays?
S2 tox: inactive

Results for COc1ccccc1OCCNC(=O)/C=C/c1ccc([N+](=O)[O-])cc1 ?
KB-V1 MDR tox: 15µM*; S2 tox: inactive; KB-3-1 tox: inactive; TGFb inhibitor: -23%; HepG2 tox: -7%; ATXN2 expr inh: -5%

What do the screens show for `CCc1ccn2cc(-c3ccc4c(c3)OCO4)nc2c1`?
KB-V1 MDR tox: inconclusive; S2 tox: inconclusive; KB-3-1 tox: inconclusive; TGFb inhibitor: -23%; HepG2 tox: -62%; ATXN2 expr inh: 3.5µM*

Results for COc1ccc(S(=O)(=O)N(CC(=O)Nc2ccc(S(=O)(=O)N3CCOCC3)cc2)c2ccccc2)cc1 ?
KB-V1 MDR tox: 5.2µM*; S2 tox: inactive; KB-3-1 tox: inconclusive; TGFb inhibitor: -16%; HepG2 tox: -28%; ATXN2 expr inh: -10%

Results for COc1cccc2c1C(=O)c1c(O)c3c(c(O)c1C2=O)CC(O)(C(C)=O)CC3OC1CC(O)C(O)C(C)O1 (stereo not given) ?
KB-V1 MDR tox: inconclusive; S2 tox: 19µM*; KB-3-1 tox: inconclusive; TGFb inhibitor: -19%; HepG2 tox: -32%; ATXN2 expr inh: inconclusive

What do the screens show for `Cc1cccc(C)c1NC(=O)C1(C)CN(S(C)(=O)=O)CC(=O)N1CCc1ccc(O)cc1` (stereo not given)?
KB-V1 MDR tox: inactive; KB-3-1 tox: inactive

Results for Cc1cc(F)ccc1S(=O)(=O)N1CCCCC1CCNC(=O)C(=O)NCCN1CCOCC1 (stereo not given) ?
KB-V1 MDR tox: 16µM*; S2 tox: inconclusive; KB-3-1 tox: inactive; TGFb inhibitor: 11%; HepG2 tox: 4%; ATXN2 expr inh: -10%

What do the screens show for `CCOc1ccc(CCNC(=O)CSc2nn(-c3ccc(C)c(Cl)c3)c(=S)s2)cc1OCC`?
KB-V1 MDR tox: 6.5µM*; S2 tox: inactive; KB-3-1 tox: inactive; TGFb inhibitor: 10%; HepG2 tox: -2%; ATXN2 expr inh: 0%

Results for COc1ccc(CNC(=O)C2CCCN(c3nnc(C)c4c(C)n(-c5ccc(C)cc5)nc34)C2)cc1 (stereo not given) ?
KB-V1 MDR tox: inactive; S2 tox: inconclusive; KB-3-1 tox: inactive; TGFb inhibitor: inconclusive; HepG2 tox: -48%; ATXN2 expr inh: -11%

How did COc1cc([C@@H]2c3cc4c(cc3[C@@H](O[C@@H]3O[C@@H]5CO[C@@H](C)O[C@H]5[C@H](O)[C@H]3O)[C@H]3COC(=O)[C@H]23)OCO4)cc(OC)c1O do in these assays?
KB-V1 MDR tox: inactive; S2 tox: inconclusive; KB-3-1 tox: 16µM*; TGFb inhibitor: 8%; HepG2 tox: -20%; ATXN2 expr inh: 1.1µM*

How did CCc1nc2c(OCC(=O)C(C)(C)C)cccn2c1N(C=O)Cc1ccc(OC)cc1 do in these assays?
KB-V1 MDR tox: inactive; S2 tox: inactive; KB-3-1 tox: inactive; TGFb inhibitor: 6%; HepG2 tox: -14%; ATXN2 expr inh: -3%

How did COc1ccc(OCCCCc2c(C)n[nH]c2C)cc1 do in these assays?
KB-V1 MDR tox: inactive; S2 tox: inactive; KB-3-1 tox: inactive; TGFb inhibitor: -10%; HepG2 tox: -20%; ATXN2 expr inh: -13%

How did CCOc1c(OC(C)=O)ccc(/C=C/c2ccc3cccc(OC)c3n2)c1[N+](=O)[O-] do in these assays?
KB-V1 MDR tox: 16µM*; S2 tox: inactive; KB-3-1 tox: inactive; TGFb inhibitor: -22%; HepG2 tox: -38%; ATXN2 expr inh: -3%

Results for COc1ccc(C(=O)N(C)Cc2cnn(Cc3ccccc3)c2)cc1S(=O)(=O)N1CCOCC1 ?
KB-V1 MDR tox: inactive; S2 tox: inactive; KB-3-1 tox: 5.8µM*; TGFb inhibitor: inconclusive; HepG2 tox: -13%

What do the screens show for `O=C1C=Cc2cccc3ccc(O)c1c23`?
KB-V1 MDR tox: inconclusive; S2 tox: inactive; KB-3-1 tox: inconclusive; TGFb inhibitor: -2%; HepG2 tox: -5%; ATXN2 expr inh: 7.1µM*
